Unmarked numbers belong to inactive results. Calls of active or inactive are those of the source. Calls follow the shape of the full dose curve.
Molecular target: Muscarinic acetylcholine receptor M1 (Homo sapiens) (UniProt P11229)
Assay: Cholinergic receptor muscarinic 1 (CHRM1) small molecule agonists, cell-based qHTS assay (AID 1963589); also: nearly all actives have a fitted effect of over 35% in size
Conditions: CHRM1-CHO cells, agonist mode, calcium flux fluorescence; series mostly up to 76.8 µM; activation: at the top concentration
Text: National Center for Advancing Translational Sciences [NCATS]
Division of Preclinical Innovation [DPI]
U.S. Environmental Protection Agency [EPA]
National Institutes of Environmental Health Sciences [NIEHS]
National Toxicology Program [NTP]
U.S. Food and Drug Administration [FDA]
The CHRM1 is a muscarinic receptor. This receptor plays a crucial role in learning and memory processes and has long been identified as a promising therapeutic target for the improvement of cognitive decline in Alzheimer's disease (AD). The CHRM1-CHO cell line stably expressing human muscarinic acetylcholine receptor M1 (CHRM1) can be used for screening agonists and antagonists of interactions between CHRM1 and its ligands. The CHRM1-CHO Calcium Flux Assay is a homogeneous fluorescence-based assay for detecting the intracellular calcium level using FDSS kinetic plate reader system.
CHRM1-CHO cells were dispensed at 1000 cells/3uL/well in 1536-well black-clear bottom plates using a Multidrop Dispenser. After the assay plates were incubated at a 37 C/5% CO2 incubator for 18 h, 3 uL of Dye Loading Buffer was transferred to the assay plate by a Flying Reagent Dispenser. The assay plates were incubated at 37 C for 1h. For agonist mode, 23 nL of compounds dissolved in DMSO, positive controls or DMSO only was transferred to the assay plate by a pin tool. […] Each test compound was measured at 15 concentrations in three independent runs.
% is scaled to controls: 0 for no effect and ±100 for the full control effect.

Chain of Muscarinic acetylcholine receptor M1 (Homo sapiens) (P11229 whole entry, looked up): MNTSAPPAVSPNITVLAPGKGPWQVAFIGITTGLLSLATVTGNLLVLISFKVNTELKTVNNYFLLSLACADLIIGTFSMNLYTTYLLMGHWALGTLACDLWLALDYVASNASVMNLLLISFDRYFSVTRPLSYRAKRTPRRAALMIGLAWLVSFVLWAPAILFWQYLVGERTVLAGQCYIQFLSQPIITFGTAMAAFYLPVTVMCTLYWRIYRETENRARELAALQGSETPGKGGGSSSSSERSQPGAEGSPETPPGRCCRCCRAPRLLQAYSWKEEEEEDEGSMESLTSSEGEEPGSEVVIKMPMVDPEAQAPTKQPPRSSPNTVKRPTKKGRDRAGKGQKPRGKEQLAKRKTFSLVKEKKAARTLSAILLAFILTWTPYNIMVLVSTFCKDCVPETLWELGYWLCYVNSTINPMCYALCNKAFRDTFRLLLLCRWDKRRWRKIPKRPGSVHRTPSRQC

Row | SMILES | activation | Potency
1 | Oc1cc(Cl)c(Cl)c(Cl)c1 | 1.19% | 
2 | Cc1cc(OC(=O)N(C)C)nn1C(=O)N(C)C | 0.664% | 
3 | CC(=O)[O-].CC(=O)[O-].CC(=O)[O-].[Cr+3] | 0.0917% | 
4 | CC(=O)/C=C/c1ccc2c(c1)OCO2 | -0.682% | 
5 | CCc1ccccc1N | -0.14% | 
6 | O=C1C(I)=CC(=C(c2cc(I)c(O)c(I)c2)c2ccccc2C(=O)O)C=C1I | 0.582% [at 35.3 µM] | 
7 | CCCCN(CCCC)C(=S)S | 0.855% | 
8 | COCC(C)N(C(=O)CCl)c1c(C)csc1C (stereo not given) | -0.996% | 
9 | CNC(=O)Oc1ccccc1C(C)C | -0.762% | 
10 | COP(=O)(OC)OC(Br)C(Cl)(Cl)Br (stereo not given) |  | inactive
11 | C=C(C)C(=O)OCCCCOC(=O)C(=C)C | 0.0948% | 
12 | COc1cccc2c1C(=O)c1c(O)c3c(c(O)c1C2=O)C[C@@](O)(C(=O)CO)CC3OC1CC(N2CCOC(OC)C2)C(O)C(C)O1 (stereo not given in full) | 13.3% [at 35.3 µM] | 
13 | CCN(CC)C(=O)Cl | -0.12% | 
14 | C=CC(=O)OCCN(C)C | 9.27% | 
15 | Clc1c(Cl)c(Cl)c(Cl)c(Cl)c1Cl | 0.839% [at 6.97 µM] | 
16 | CC(C)Oc1cccc(NC(=O)c2ccccc2C(F)(F)F)c1 | -1.31% | 
17 | CCOP(=S)(OCC)OC(Cl)C(Cl)(Cl)Cl (stereo not given) | 0.739% | 
18 | FC(F)(F)c1cccc(C2=CCN(CCc3ccc4ccccc4c3)CC2)c1 | 5.76% [at 35.3 µM] | 
19 | CC(Cc1ccccc1)N(C)Cc1ccco1 (stereo not given) | -0.0879% [at 35.3 µM] | 
20 | CC[C@H]1C[C@@H]2C[C@H]3c4[nH]c5ccc(OC)cc5c4CCN(C2)[C@@H]13 | -0.306% | 

Row | SMILES | activation | Potency
21 | CC(C)(O)c1cnn2c(-c3ccc(F)c(-c4c(F)cccc4C#N)c3)cnc2n1 | 32.3% | 
22 | CC(C)[C@H](C(=O)O[C@H](C#N)c1cccc(Oc2ccccc2)c1)c1ccc(Cl)cc1 | 0.0734% | 
23 | CCCCCCCCCC[N+](C)(C)CCCCCCCCCC | 17.8% | 
24 | O=S1(=O)OCCO1 | 0.0504% | 
25 | O=NN(CCO)CCO | -0.105% | 
26 | C[C@H](CN1CCOCC1)C(C(=O)N1CCCC1)(c1ccccc1)c1ccccc1 | 0.127% | 
27 | CC(C)(OO)c1ccccc1 | -0.206% | 
28 | O=C(O)C(F)(F)C(F)(F)C(F)(F)C(F)(F)C(F)(F)F | -0.0769% | 
29 | C=CCC1=C(C)[C@@H](OC(=O)[C@@H]2[C@@H](C=C(C)C)C2(C)C)CC1=O | 0.52% | 
30 | C[N+](C)=CCl | -0.927% | 
31 | O=[N+]([O-])c1cc(Cl)c(Cl)cc1Cl | -1.15% | 
32 | Oc1ccc(Cc2ccc(O)cc2)cc1 | 1.97% | 
33 | CNC(=O)O/N=C(/CSC)C(C)(C)C | -0.011% | 
34 | CNNC | -0.0032% | 
35 | CC(C)O.CC(C)O.OCCN(CCO)CCO.OCCN(CCO)CCO.[Ti] | -0.458% | 
36 | O=C(CBr)OCc1ccccc1 | 0.237% | 
37 | CC(C)(C)c1ccc(OP(=O)(Oc2ccccc2)Oc2ccccc2)cc1 | -0.469% | 
38 | COP(=S)(OC)Oc1cc(Cl)c(I)cc1Cl | 1.41% | 
39 | CCOP(=O)(O)C(N)=O | -0.222% | 
40 | CNP(=O)(OC)Oc1ccc(C(C)(C)C)cc1Cl (stereo not given) | 0.335% | 

— PubChem BioAssay (Tox21)
